# Like-named read-outs stand apart in the source and are kept apart here.
# Key:
# LCK = conditions: concentration: 1 μM, replicates: in singlicate; n = 1
# LIMK1 = conditions: concentration: 1 μM, replicates: in singlicate; n = 1
# LIMK2 = conditions: concentration: 1 μM, replicates: in singlicate; n = 1
# LKB1 = system: T1, LKB1; conditions: concentration: 1 μM, replicates: in singlicate; n = 1
# T1 construct: gene STK11
# LOK = system: T2, LOK; conditions: concentration: 1 μM, replicates: in singlicate; n = 1
# T2 construct: gene STK10
# LRRK2 = conditions: n = 1
# LTK = conditions: concentration: 1 μM, replicates: in singlicate; n = 1
# LYN = conditions: concentration: 1 μM, replicates: in singlicate; n = 1
# LZK = system: T3, LZK; conditions: concentration: 1 μM, replicates: in singlicate; n = 1
# T3 construct: gene MAP3K13
# MAK = conditions: concentration: 1 μM, replicates: in singlicate; n = 1
# MAP3K15 = conditions: concentration: 1 μM, replicates: in singlicate; n = 1
# MAP3K1 = conditions: concentration: 1 μM, replicates: in singlicate; n = 1
# MAP3K2 = conditions: concentration: 1 μM, replicates: in singlicate; n = 1
# MAP3K3 = conditions: concentration: 1 μM, replicates: in singlicate; n = 1
# MAP3K4 = conditions: concentration: 1 μM, replicates: in singlicate; n = 1
# MAP4K2 = conditions: concentration: 1 μM, replicates: in singlicate; n = 1
# MAP4K3 = conditions: concentration: 1 μM, replicates: in singlicate; n = 1
# MAP4K4 = conditions: concentration: 1 μM, replicates: in singlicate; n = 1
# MAP4K5 = conditions: concentration: 1 μM, replicates: in singlicate; n = 1
# MAPKAPK2 = conditions: concentration: 1 μM, replicates: in singlicate; n = 1
# [1] = concentration: 1 μM, replicates: in singlicate
# 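Further: KINOMEscan kinase panel screen.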
smiles,measurement,setting,value
COc1cccc(-c2nc(-c3ccccc3)[nH]c2-c2ccncc2)c1 [SB-610250],%Inh,LCK,16%
same,%Inh,LIMK1,20%
same,%Inh,LIMK2,0%
same,%Inh,LKB1,4%
same,%Inh,LOK,0%
same,%Inh,LRRK2; [1],14%
same,%Inh,LTK,0%
same,%Inh,LYN,0%
same,%Inh,LZK,0%
same,%Inh,MAK,47%
same,%Inh,MAP3K15,0%
same,%Inh,MAP3K1,16%
same,%Inh,MAP3K2,9%
same,%Inh,MAP3K3,0%
same,%Inh,MAP3K4,0%
same,%Inh,MAP4K2,0%
same,%Inh,MAP4K3,0%
same,%Inh,MAP4K4,1%
same,%Inh,MAP4K5,0%
same,%Inh,MAPKAPK2,17%
Cc1cc(-c2c(-c3ccc(F)cc3)ncn2CCCN2CCOCC2)nc(N)n1 [SB-222517],%Inh,LCK,12%
same,%Inh,LIMK1,0%
same,%Inh,LIMK2,0%
same,%Inh,LKB1,45%
same,%Inh,LOK,18%
same,%Inh,LRRK2; [1],0%
same,%Inh,LTK,4%
same,%Inh,LYN,17%
same,%Inh,LZK,0%
same,%Inh,MAK,35%
same,%Inh,MAP3K15,0%
same,%Inh,MAP3K1,24%
same,%Inh,MAP3K2,30%
same,%Inh,MAP3K3,0%
same,%Inh,MAP3K4,15%
same,%Inh,MAP4K2,0%
same,%Inh,MAP4K3,5%
same,%Inh,MAP4K4,0%
same,%Inh,MAP4K5,0%
same,%Inh,MAPKAPK2,0%
NCCC(NC(=O)c1cc(Br)c(-c2ccnc3[nH]ccc23)s1)c1ccccc1.O=C(O)C(F)(F)F.O=C(O)C(F)(F)F (stereo not shown) [GSK1307810],%Inh,LCK,12%
same,%Inh,LIMK1,12%
same,%Inh,LIMK2,30%
same,%Inh,LKB1,29%
same,%Inh,LOK,0%
same,%Inh,LRRK2; [1],14%
same,%Inh,LTK,0%
same,%Inh,LYN,7%
same,%Inh,LZK,30%
same,%Inh,MAK,30%
same,%Inh,MAP3K15,65%
same,%Inh,MAP3K1,16%
same,%Inh,MAP3K2,38%
same,%Inh,MAP3K3,2%
same,%Inh,MAP3K4,0%
same,%Inh,MAP4K2,23%
same,%Inh,MAP4K3,15%
same,%Inh,MAP4K4,45%
same,%Inh,MAP4K5,0%
same,%Inh,MAPKAPK2,0%
COc1ccc(C)c(Nc2ccnc(Nc3ccc(-c4cnc[nH]4)cc3)n2)c1.Cl [GW784041],%Inh,LCK,75%
same,%Inh,LIMK1,31%
same,%Inh,LIMK2,16%
same,%Inh,LKB1,0%
same,%Inh,LOK,57%
same,%Inh,LRRK2; [1],0%
same,%Inh,LTK,42%
same,%Inh,LYN,30%
same,%Inh,LZK,0%
same,%Inh,MAK,0%
same,%Inh,MAP3K15,0%
same,%Inh,MAP3K1,0%
same,%Inh,MAP3K2,0%
same,%Inh,MAP3K3,28%
same,%Inh,MAP3K4,18%
same,%Inh,MAP4K2,0%
same,%Inh,MAP4K3,6%
same,%Inh,MAP4K4,23%
same,%Inh,MAP4K5,19%
same,%Inh,MAPKAPK2,0%
CC(C)NCC(Cc1ccccc1)NC(=O)c1cc(Br)c(-c2ccnc3[nH]ccc23)s1.Cl.Cl (stereo not shown) [GSK1383281],%Inh,LCK,11%
same,%Inh,LIMK1,0%
same,%Inh,LIMK2,11%
same,%Inh,LKB1,0%
same,%Inh,LOK,0%
same,%Inh,LRRK2; [1],0%
same,%Inh,LTK,0%
same,%Inh,LYN,0%
same,%Inh,LZK,0%
same,%Inh,MAK,34%
same,%Inh,MAP3K15,0%
same,%Inh,MAP3K1,0%
same,%Inh,MAP3K2,34%
same,%Inh,MAP3K3,0%
same,%Inh,MAP3K4,0%
same,%Inh,MAP4K2,0%
same,%Inh,MAP4K3,0%
same,%Inh,MAP4K4,27%
same,%Inh,MAP4K5,0%
same,%Inh,MAPKAPK2,0%
COc1ccc(NC(=O)c2ccoc2)cc1-c1ccc(C(=O)NCC2CC2)cc1 [GW810437],%Inh,LCK,0%
same,%Inh,LIMK1,2%
same,%Inh,LIMK2,0%
same,%Inh,LKB1,52%
same,%Inh,LOK,28%
same,%Inh,LRRK2; [1],20%
same,%Inh,LTK,16%
same,%Inh,LYN,0%
same,%Inh,LZK,19%
same,%Inh,MAK,13%
same,%Inh,MAP3K15,4%
same,%Inh,MAP3K1,13%
same,%Inh,MAP3K2,9%
same,%Inh,MAP3K3,0%
same,%Inh,MAP3K4,6%
same,%Inh,MAP4K2,10%
same,%Inh,MAP4K3,0%
same,%Inh,MAP4K4,0%
same,%Inh,MAP4K5,7%
same,%Inh,MAPKAPK2,0%
Cc1cc(-c2ccnc(Nc3cccc(C#N)c3)n2)cc(C)c1O [GSK1440913],%Inh,LCK,18%
same,%Inh,LIMK1,14%
same,%Inh,LIMK2,42%
same,%Inh,LKB1,86%
same,%Inh,LOK,17%
same,%Inh,LRRK2; [1],0%
same,%Inh,LTK,0%
same,%Inh,LYN,20%
same,%Inh,LZK,0%
same,%Inh,MAK,36%
same,%Inh,MAP3K15,0%
same,%Inh,MAP3K1,22%
same,%Inh,MAP3K2,2%
same,%Inh,MAP3K3,1%
same,%Inh,MAP3K4,18%
same,%Inh,MAP4K2,30%
same,%Inh,MAP4K3,18%
same,%Inh,MAP4K4,76%
same,%Inh,MAP4K5,12%
same,%Inh,MAPKAPK2,0%
CN(C)c1ncnc2nc[nH]c12 [SKF-31736],%Inh,LCK,0%
same,%Inh,LIMK1,0%
same,%Inh,LIMK2,0%
same,%Inh,LKB1,0%
same,%Inh,LOK,2%
same,%Inh,LRRK2; 1 µM,0%
same,%Inh,LTK,0%
same,%Inh,LYN,0%
same,%Inh,LZK,8%
same,%Inh,MAK,0%
same,%Inh,MAP3K15,37%
same,%Inh,MAP3K1,11%
same,%Inh,MAP3K2,16%
same,%Inh,MAP3K3,0%
same,%Inh,MAP3K4,0%
same,%Inh,MAP4K2,0%
same,%Inh,MAP4K3,0%
same,%Inh,MAP4K4,0%
same,%Inh,MAP4K5,0%
same,%Inh,MAPKAPK2,0%
CN(c1ccc(NC(=O)Nc2cccc(Cl)c2)cc1)c1ccnc(N)n1.Cl [GW830707],%Inh,LCK,7%
same,%Inh,LIMK1,0%
same,%Inh,LIMK2,0%
same,%Inh,LKB1,20%
same,%Inh,LOK,97.8%
same,%Inh,LRRK2; [1],66%
same,%Inh,LTK,12%
same,%Inh,LYN,0%
same,%Inh,LZK,0%
same,%Inh,MAK,11%
same,%Inh,MAP3K15,0%
same,%Inh,MAP3K1,0%
same,%Inh,MAP3K2,0%
same,%Inh,MAP3K3,23%
same,%Inh,MAP3K4,0%
same,%Inh,MAP4K2,10%
same,%Inh,MAP4K3,0%
same,%Inh,MAP4K4,0%
same,%Inh,MAP4K5,16%
same,%Inh,MAPKAPK2,0%
CN(C)CCOc1ccc(-c2cc(-c3ccc(Cl)c(O)c3)c(-c3ccncc3)[nH]2)cc1.Cl.Cl [SB-684387],%Inh,LCK,86%
same,%Inh,LIMK1,13%
same,%Inh,LIMK2,11%
same,%Inh,LKB1,20%
same,%Inh,LOK,84%
same,%Inh,LRRK2; [1],17%
same,%Inh,LTK,0%
same,%Inh,LYN,28%
same,%Inh,LZK,41%
same,%Inh,MAK,41%
same,%Inh,MAP3K15,50%
same,%Inh,MAP3K1,0%
same,%Inh,MAP3K2,0%
same,%Inh,MAP3K3,0%
same,%Inh,MAP3K4,17%
same,%Inh,MAP4K2,27%
same,%Inh,MAP4K3,0%
same,%Inh,MAP4K4,22%
same,%Inh,MAP4K5,3%
same,%Inh,MAPKAPK2,12%
COc1cc(Nc2nccc(N3CCC(NS(=O)(=O)c4ccc(NC(C)=O)cc4)CC3)n2)cc(OC)c1OC [GSK1379825],%Inh,LCK,18%
same,%Inh,LIMK1,93%
same,%Inh,LIMK2,100%
same,%Inh,LKB1,0%
same,%Inh,LOK,2%
same,%Inh,LRRK2; [1],29%
same,%Inh,LTK,0%
same,%Inh,LYN,56%
same,%Inh,LZK,27%
same,%Inh,MAK,61%
same,%Inh,MAP3K15,0%
same,%Inh,MAP3K1,11%
same,%Inh,MAP3K2,18%
same,%Inh,MAP3K3,0%
same,%Inh,MAP3K4,31%
same,%Inh,MAP4K2,0%
same,%Inh,MAP4K3,40%
same,%Inh,MAP4K4,68%
same,%Inh,MAP4K5,53%
same,%Inh,MAPKAPK2,0%

# — publication PMC5540273 (PLoS ONE, 2017)
